Reference: PubChem BioAssay
The source made the active and inactive calls.

Columns and labels:
[1] = target: Albumin (Bos taurus) (UniProt P02769); experiment: compounds binding labelled BSA control protein – biochemical, small-molecule microarray, Alexa647 label, 635/667 nm fluorescence, artefact control for SMM control protein annotation, profiling panel (AID 1118); details: BSA-A647 binding, fluorescence 635 nm, higher = more signal;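 also: score merges 667 nm emission intensity and signal-to-noise per printed compound spot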
Chain of Albumin (Bos taurus) (P02769 whole entry, looked up): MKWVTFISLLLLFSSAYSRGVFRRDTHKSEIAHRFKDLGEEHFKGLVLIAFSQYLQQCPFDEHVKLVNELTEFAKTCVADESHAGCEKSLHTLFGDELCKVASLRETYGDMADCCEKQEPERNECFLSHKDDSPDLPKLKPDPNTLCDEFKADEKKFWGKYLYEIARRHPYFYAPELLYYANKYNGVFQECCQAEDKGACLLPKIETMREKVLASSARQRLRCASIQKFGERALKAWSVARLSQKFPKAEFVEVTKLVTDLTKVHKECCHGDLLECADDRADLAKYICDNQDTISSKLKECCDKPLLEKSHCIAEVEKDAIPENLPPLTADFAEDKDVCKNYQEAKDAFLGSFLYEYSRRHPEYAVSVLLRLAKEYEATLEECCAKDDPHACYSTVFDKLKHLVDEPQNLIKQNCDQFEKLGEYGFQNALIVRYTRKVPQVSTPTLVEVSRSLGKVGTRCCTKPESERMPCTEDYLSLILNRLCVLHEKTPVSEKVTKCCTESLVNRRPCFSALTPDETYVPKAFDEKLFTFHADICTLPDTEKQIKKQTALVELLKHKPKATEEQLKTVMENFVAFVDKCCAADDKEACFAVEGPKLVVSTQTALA

[2] = probe aXIP binding to arrayed compounds – biochemical, NeuroSMM set, 635/667 nm fluorescence, primary screen (AID 1119); details: small-molecule microarray, higher = more signal, called active from +8 up or from −8 down;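 also: probe is the protein aXip251-270 applied at 1 µg/mL to compound-printed slides; binding of probe to printed compounds measured as 667 nm fluorescence plus signal to noise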
[3] = probe aNOTCH3 binding on compound microarray – biochemical, small-molecule microarray, 635/667 nm fluorescence, primary screen (AID 1120); details: higher = more signal;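 also: probe is a biotin-tagged antibody raised against NOTCH3 rather than NOTCH3 protein; score merges spot fluorescence near 667 nm with spot signal to noise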
[4] = probe aNOTCH2 binding on compound microarray – biochemical, small-molecule microarray, 635/667 nm fluorescence, primary screen (AID 1121); details: higher = more signal;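 also: score merges feature fluorescence read at 667 nm with its signal to noise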
[5] = target: Carbonic anhydrase 2 (Homo sapiens) (UniProt P00918); experiment: compounds binding carbonic anhydrase 2 – biochemical, small-molecule microarray, Alexa647-labelled CAII, profiling panel (AID 1122); details: CAII-A647 binding fluorescence, higher = more signal
[6] = COS7 lysate on small-molecule microarray, probe aHis, 635 nm (AID 1123); details: COS7 cell lysate, fluorescence, higher = more signal;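 also: z-score combines 667nm fluorescence intensity with signal-to-noise per printed compound spot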
[7] = probe aLAP1 signal on lysate-treated microarray – cell lysate, small-molecule microarray, COS7 lysate, primary screen (AID 1124); details: probe aLAP1, fluorescence, higher = more signal;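 also: lysate comes from COS7 cells expressing LAP1 and is applied at 0.3 µg/mL; score merges spot fluorescence near 667 nm with signal-to-noise over triplicate slides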
[8] = test system: Sam68 (KHDRBS1); experiment: compounds binding KHDRBS1 protein – biochemical, small-molecule microarray, 635 nm fluorescence, primary screen (AID 1125); details: higher = more signal;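 also: score merges 667 nm channel intensity with signal to noise over triplicate slides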
[9] = test system: Chordin-like protein 2 (CHRDL2); experiment: compounds binding chordin-like 2 – biochemical, small-molecule microarray, 635 nm fluorescence, primary screen (AID 1126); details: fluorescence 635 nm, higher = more signal;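 also: printed compound slides probed with Chrdl2 protein at 4 µg/mL for 1 h at 4 C; score merges 667 nm emission intensity with signal to noise over three replicate slides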
[10] = target: Concanavalin-A (Canavalia ensiformis) (UniProt P02866); experiment: compounds binding concanavalin A lectin – biochemical, small-molecule microarray, Alexa647 label, 635 nm, artefact control for SMM control protein annotation, primary screen (AID 1127); details: ConA-A647 binding fluorescence, higher = more signal;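 also: z combines 667 nm emission intensity with signal-to-noise across three replicate slides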
Chain of Concanavalin-A (Canavalia ensiformis) (P02866 whole entry, looked up): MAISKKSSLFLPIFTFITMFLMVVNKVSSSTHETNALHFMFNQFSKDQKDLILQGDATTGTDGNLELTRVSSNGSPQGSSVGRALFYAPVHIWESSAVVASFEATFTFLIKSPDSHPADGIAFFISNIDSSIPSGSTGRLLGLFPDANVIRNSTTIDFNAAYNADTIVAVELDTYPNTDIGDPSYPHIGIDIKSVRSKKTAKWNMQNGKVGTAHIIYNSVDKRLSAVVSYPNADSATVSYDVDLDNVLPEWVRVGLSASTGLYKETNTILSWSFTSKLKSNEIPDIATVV

[11] = compounds binding Alexa647 anti-His antibody – biochemical, small-molecule microarray, 635 nm fluorescence, artefact control for SMM control protein annotation, primary screen (AID 1128); details: higher = more signal;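 also: score merges feature fluorescence with signal-to-noise for each printed compound spot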
[12] = test system: Human papillomavirus type 1a E7 protein (residues 1-88); experiment: HPV1a E7 small-molecule binders, primary screen, biochemical, small-molecule microarray, residues 1-88, 635 nm (AID 1129); details: small-molecule microarray binding, fluorescence 635 nm; higher = more signal
[13] = target: Focal adhesion kinase 1 (Homo sapiens) (UniProt Q05397); experiment: PTK2 protein binding on printed compound slides – biochemical, small-molecule microarray, 635/667 nm fluorescence, BSA, DTT, primary screen (AID 1130); details: 635 nm fluorescence, higher = more signal;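 also: composite of spot emission at 667 nm and signal to noise over triplicate slides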
Chain of Focal adhesion kinase 1 (Homo sapiens) (Q05397 whole entry, looked up): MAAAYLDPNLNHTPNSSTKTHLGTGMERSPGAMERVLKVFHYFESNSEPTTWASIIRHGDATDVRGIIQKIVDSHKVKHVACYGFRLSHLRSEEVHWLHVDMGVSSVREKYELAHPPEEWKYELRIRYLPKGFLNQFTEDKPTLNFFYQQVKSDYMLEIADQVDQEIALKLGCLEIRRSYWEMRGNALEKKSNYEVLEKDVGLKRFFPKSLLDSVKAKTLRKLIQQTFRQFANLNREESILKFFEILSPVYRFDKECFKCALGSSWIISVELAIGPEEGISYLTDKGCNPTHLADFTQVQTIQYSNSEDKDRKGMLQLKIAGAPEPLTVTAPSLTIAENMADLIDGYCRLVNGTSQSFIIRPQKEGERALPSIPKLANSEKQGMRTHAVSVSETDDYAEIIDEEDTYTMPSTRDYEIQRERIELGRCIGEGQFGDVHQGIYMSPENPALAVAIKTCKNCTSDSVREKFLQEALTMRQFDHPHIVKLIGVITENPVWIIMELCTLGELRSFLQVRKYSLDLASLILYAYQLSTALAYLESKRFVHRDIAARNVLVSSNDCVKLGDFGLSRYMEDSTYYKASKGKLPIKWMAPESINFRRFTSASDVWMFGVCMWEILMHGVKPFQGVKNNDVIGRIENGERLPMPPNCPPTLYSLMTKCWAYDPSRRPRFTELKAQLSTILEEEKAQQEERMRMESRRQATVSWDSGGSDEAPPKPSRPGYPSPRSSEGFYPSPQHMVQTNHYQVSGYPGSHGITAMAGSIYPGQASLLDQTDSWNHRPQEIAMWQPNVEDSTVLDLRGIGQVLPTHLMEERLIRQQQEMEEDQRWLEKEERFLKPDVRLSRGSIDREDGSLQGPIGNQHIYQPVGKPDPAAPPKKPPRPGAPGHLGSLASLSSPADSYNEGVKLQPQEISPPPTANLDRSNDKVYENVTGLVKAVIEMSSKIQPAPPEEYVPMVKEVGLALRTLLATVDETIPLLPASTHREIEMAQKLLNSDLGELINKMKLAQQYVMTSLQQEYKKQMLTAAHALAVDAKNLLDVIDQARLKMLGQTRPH

[14] = test system: Fibrinogen (Alexa647-labelled); experiment: Alexa647-fibrinogen binding to printed small molecules – biochemical, small-molecule microarray, 635/667 nm fluorescence, artefact control for SMM control-protein annotation, profiling panel (AID 1131); details: fibrinogen-A647 binding fluorescence, higher = more signal;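 also: z-score merges 667 nm fluorescence with per-spot signal-to-noise over triplicate slides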
[15] = target: Follistatin (Homo sapiens) (UniProt P19883); experiment: FST protein binding to printed compounds – biochemical, small-molecule microarray, 635/667 nm fluorescence, primary screen (AID 1132); details: 635 nm fluorescence, higher = more signal
Chain of Follistatin (Homo sapiens) (P19883 whole entry, looked up): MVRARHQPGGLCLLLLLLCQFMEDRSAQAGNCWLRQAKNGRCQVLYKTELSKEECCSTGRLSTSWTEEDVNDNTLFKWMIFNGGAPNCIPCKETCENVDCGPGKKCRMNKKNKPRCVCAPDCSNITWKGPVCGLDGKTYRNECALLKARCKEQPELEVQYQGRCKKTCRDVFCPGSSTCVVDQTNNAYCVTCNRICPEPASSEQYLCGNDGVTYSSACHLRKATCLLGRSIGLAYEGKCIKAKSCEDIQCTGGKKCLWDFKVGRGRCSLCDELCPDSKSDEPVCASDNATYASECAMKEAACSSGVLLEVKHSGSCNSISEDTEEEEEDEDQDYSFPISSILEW

[16] = target: Fibroblast growth factor 2 (Homo sapiens) (UniProt P09038); experiment: basic fibroblast growth factor binding to printed compounds – biochemical, small-molecule microarray, 635/667 nm fluorescence, primary screen (AID 1133); details: FGF2, fluorescence 635/667, higher = more signal
Chain of Fibroblast growth factor 2 (Homo sapiens) (P09038 whole entry, looked up): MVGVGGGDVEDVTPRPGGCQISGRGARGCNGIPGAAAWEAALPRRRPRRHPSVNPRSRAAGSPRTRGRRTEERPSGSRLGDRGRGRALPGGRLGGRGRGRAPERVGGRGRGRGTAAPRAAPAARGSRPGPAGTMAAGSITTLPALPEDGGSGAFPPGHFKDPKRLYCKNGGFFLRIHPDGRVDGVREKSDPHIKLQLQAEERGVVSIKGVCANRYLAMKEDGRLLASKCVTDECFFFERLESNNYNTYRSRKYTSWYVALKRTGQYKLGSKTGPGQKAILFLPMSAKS

[17] = JC-1 mitochondrial potential readout, lung cancer cells – cell-based, A549, JC-1 fluorescence, basal, 24 h, 100 nL, profiling panel (AID 1138); details: higher = more signal;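 also: A549 lung adenocarcinoma cells under basal conditions with no added stimulus; test concentration not given here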
[18] = test system: Lefty1; experiment: Lefty1 protein binding to printed compounds – biochemical, small-molecule microarray, 635/667 nm fluorescence, primary screen (AID 1139); details: fluorescence 635/667, higher = more signal
[19] = test system: wheat germ agglutinin (Triticum aestivum), Alexa647-labelled; experiment: Alexa647-WGA lectin binding to printed small molecules – biochemical, small-molecule microarray, 635/667 nm fluorescence, artefact control for SMM control-protein annotation, profiling panel (AID 1140); details: WGA-A647 binding, 635 nm fluorescence, higher = more signal;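 also: score merges 667 nm feature emission with signal to noise over triplicate slides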
[20] = target: Luciferin 4-monooxygenase (Photinus pyralis) (UniProt P08659); experiment: inhibition of purified Photinus pyralis luciferase – biochemical, luminescence, purified enzyme, 2006 set, primary screen (AID 1141); details: purified firefly luciferase, SteadyGlo luminescence, 30 min; higher = more signal, called active from +8 up or from −8 down;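 also: cell-free assay with purified firefly luciferase at 100 ng per well in PBS; test concentration not given here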
Chain of Luciferin 4-monooxygenase (Photinus pyralis) (P08659 whole entry, looked up): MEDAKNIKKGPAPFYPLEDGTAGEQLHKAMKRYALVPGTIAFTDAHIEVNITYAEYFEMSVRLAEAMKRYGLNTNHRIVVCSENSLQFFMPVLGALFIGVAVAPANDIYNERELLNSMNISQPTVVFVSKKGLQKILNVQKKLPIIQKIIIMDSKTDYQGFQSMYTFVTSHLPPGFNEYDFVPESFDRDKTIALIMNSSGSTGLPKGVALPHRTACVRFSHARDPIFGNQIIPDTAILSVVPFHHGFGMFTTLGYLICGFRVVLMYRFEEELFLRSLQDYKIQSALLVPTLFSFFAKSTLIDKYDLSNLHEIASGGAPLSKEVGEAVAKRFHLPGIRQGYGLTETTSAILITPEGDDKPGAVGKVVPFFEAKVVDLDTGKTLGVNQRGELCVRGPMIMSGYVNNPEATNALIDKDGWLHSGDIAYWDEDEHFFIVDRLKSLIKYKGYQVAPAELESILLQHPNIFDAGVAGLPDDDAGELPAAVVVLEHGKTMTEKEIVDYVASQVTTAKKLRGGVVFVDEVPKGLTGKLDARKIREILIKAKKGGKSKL

In the case of `C=CCOC(=O)[C@@]1(Cc2ccccc2)C[C@H]2CO[C@H](c3ccc(OC)cc3)N2C1=O`, the composite z-score [1] is reported as 0.484, the composite Z-score [2] is reported as -0.415 (inactive) and the composite z-score [3] is reported as -0.0615. The composite z-score [4] was -0.107, the composite z-score [5] was -0.0067 and the composite z-score [6] was 0.146. For the same compound, the composite z-score [7] was 0.0469, the composite z-score [8] was 0.168 and the composite z-score [9] was 0.194. The composite z-score [10] was 0.192, the composite z-score [11] was 0.848 and the composite z-score [12] was 0.191. For the same compound, the composite z-score [13] was 0.575, the composite z-score [14] was 0.494 and the composite z-score [15] was 0.3. It also gave a composite z-score [16] of 0.186, a z-score [17] of 0.272 and a composite z-score [18] of 0.55. The composite z-score [19] was 0.133 and the z-score [20] was -0.0402 (inactive).

In the case of `COC(=O)C1=CC(CCCO)=CC(c2ccc(CN3CCCC3)cc2)N(Cc2cccc(OC(F)(F)F)c2)C=C1C(=O)OC` (stereo not given), the composite z-score [1] is reported as 0.996, the composite Z-score [2] is reported as 0.29 (inactive) and the composite z-score [3] is reported as 0.133. The composite z-score [4] was -0.0502, the composite z-score [5] was 0.387 and the composite z-score [6] was 2.21. It also gave a composite z-score [7] of 0.612, a composite z-score [8] of 1.3 and a composite z-score [9] of -0.551. It also gave a composite z-score [10] of 1.11, a composite z-score [11] of 1.6 and a composite z-score [12] of 1.11. It also gave a composite z-score [13] of 0.875, a composite z-score [14] of 1 and a composite z-score [15] of 0.325. For the same compound, the composite z-score [16] was -0.292, the z-score [17] was 2.87 and the composite z-score [18] was 0.279. For the same compound, the composite z-score [19] was 1.11 and the z-score [20] was -3.06 (inactive).

With `Cc1ccc(S[C@]2(C(=O)O)CC(=O)N(C3CCCCC3)[C@@H]2c2ccc(CO)cc2I)cc1` the composite z-score [1] was 0.905, the composite Z-score [2] was 0.258 (inactive) and the composite z-score [3] was 0.175. The composite z-score [4] was -0.013, the composite z-score [5] was 0.331 and the composite z-score [6] was 2.84. It also gave a composite z-score [7] of 1.01, a composite z-score [8] of 1.29 and a composite z-score [9] of -0.565. For the same compound, the composite z-score [10] was 1.02, the composite z-score [11] was 0.96 and the composite z-score [12] was 1.22. It also gave a composite z-score [13] of -0.155, a composite z-score [14] of 0.745 and a composite z-score [15] of 1.19. It also gave a composite z-score [16] of 0.101, a z-score [17] of -0.996 and a composite z-score [18] of -0.163. For the same compound, the composite z-score [19] was 0.89 and the z-score [20] was 0.453 (inactive).

In the case of `CCOC(=O)C1=C[C@@H](C(C)C)N(S(=O)(=O)c2ccc(C)cc2)[C@H]1c1ccc(C(F)(F)F)cc1`, the composite z-score [1] is reported as 0.665, the composite Z-score [2] is reported as 0.559 (inactive) and the composite z-score [3] is reported as 0.256. The composite z-score [4] was -0.0438, the composite z-score [5] was 0.173 and the composite z-score [6] was 2.52. For the same compound, the composite z-score [7] was 0.327, the composite z-score [8] was 1.31 and the composite z-score [9] was 0.106. For the same compound, the composite z-score [10] was 1.05, the composite z-score [11] was 0.922 and the composite z-score [12] was 1.22. It also gave a composite z-score [13] of 0.224, a composite z-score [14] of 0.975 and a composite z-score [15] of 0.929. The composite z-score [16] was 0.604, the z-score [17] was 2.67 and the composite z-score [18] was 0.895. The composite z-score [19] was 0.909 and the z-score [20] was 0.612 (inactive).

With `CC1=C2[C@@H](CCc3ccccc3)OB(O)C[C@@H]2[C@@H]2C(=O)N(Cc3ccccc3)C(=O)[C@@H]2C1` the composite z-score [1] was 0.415, the composite Z-score [2] was 0.831 (inactive) and the composite z-score [3] was -0.145. The composite z-score [4] was -0.0735, the composite z-score [5] was 0.585 and the composite z-score [6] was 0.328. For the same compound, the composite z-score [7] was -0.294, the composite z-score [8] was 0.227 and the composite z-score [9] was 0.226. For the same compound, the composite z-score [10] was 0.948, the composite z-score [11] was 0.0349 and the composite z-score [12] was 0.55. The composite z-score [13] was -0.0683, the composite z-score [14] was 0.987 and the composite z-score [15] was 0.946. The composite z-score [16] was 0.33, the z-score [17] was 0.758 and the composite z-score [18] was 0.388. The composite z-score [19] was 0.505 and the z-score [20] was -0.653 (inactive).

In the case of `CC1CC/C=C\[C@H]2OC34C=CCN(Cc5ccccc5)C(=O)[C@H]3N(C(CO)C(C)C)C(=O)[C@@H]4C2C(=O)O1` (stereo not given in full), the composite z-score [1] is reported as -1.39, the composite Z-score [2] is reported as -0.263 (inactive) and the composite z-score [3] is reported as 0.0666. For the same compound, the composite z-score [4] was -0.0418, the composite z-score [5] was 0.821 and the composite z-score [6] was 0.152. It also gave a composite z-score [7] of 0.219, a composite z-score [8] of -0.271 and a composite z-score [9] of -0.398. The composite z-score [10] was -0.355, the composite z-score [11] was -0.696 and the composite z-score [12] was -1.03. For the same compound, the composite z-score [13] was -0.475, the composite z-score [14] was -0.798 and the composite z-score [15] was -0.528. It also gave a composite z-score [16] of -0.81, a z-score [17] of 1.32 and a composite z-score [18] of -0.722. For the same compound, the composite z-score [19] was 0.389 and the z-score [20] was -1.15 (inactive).
